Ba/F3 V617F tox = reduced viability of JAK2V617F-dependent Ba/F3 cells, primary screen, JAK2V617F inhibitor project, cell-based, Ba/F3 EpoR-JAK2V617F, luminescence. ATP luminescence. inhibition, % at 5.6 µM. hit rate 1.1% among 220,000. AID 1446, 2008;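 active means inhibition above the campaign mean plus 3 SD over all tested compounds, cut at about 24% in these data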;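 further: cytokine-independent growth of Ba/F3 cells driven by EpoR plus mutant JAK2; 0% = DMSO-treated cells and 100% = JAK inhibitor I control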
BaF3 tox = parental Ba/F3 cell viability inhibition, counter-screen for JAK2V617F inhibitor project, murine pro-B, CellTiter-Glo luminescence; hit rate 1.1% among 220,000; inhibition, % at 5.6 µM; CellTiter-Glo ATP luminescence;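 active means inhibition above a per-campaign cutoff, the mean inhibition of all tested compounds plus 3 SD, cut at about 27% in these data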;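 further: 0% = DMSO wells and 100% = JAK Inhibitor I control wells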
KLF5 inh = KLF5 expression inhibitors, primary screen, DLD-1 cells, luminescence; DLD-1 KLF5 promoter-luciferase reporter; inhibition, % at 5 µM; hit rate 0.23% among 290,000;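 active means inhibition above a per-plate limit of that plate's mean compound inhibition plus 3 SD, cut at about 60% in these data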;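 further: 0% = DMSO wells and 100% = LY294002 at 200 µM; higher means less KLF5 promoter-driven luciferase light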
aSyn 5UTR inh = MLPCN primary screen, SNCA 5' untranslated region; alpha-synuclein 5'UTR reporter, inhibitor activity; inhibition, % (tested at 7.5 µM); hit rate 0.82% among 300,000; AID 1813, 2009; in the data active means inhibition above about 60%;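 further: H4 neuroglioblastoma cells stably carrying SNCA 5'UTR luciferase fusion; 0% = DMSO wells and 100% = positive control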
APP transl inh = inhibitors of APP translation via 5'UTR reporter, primary screen, APP 5'UTR luciferase, SH-SY5Y cells. SH-SY5Y APP 5'UTR-luciferase reporter, luminescence. inhibition, % at 2 µM. hit rate 0.82% among 190,000. AID 1285, 2008;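 active means inhibition above a set limit, derived from the sample mean plus 3 SD, cut at about 45% in these data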
IEC-6 tox = cytotoxicity in IEC-6 intestinal epithelial cells, primary screen, cytotoxicity control for KLF5 inhibitor project, cell-based, luminescence. IEC-6 cytotoxicity, luminescence viability. inhibition, % at 5 µM. hit rate 0.78% among 290,000. AID 1825, 2009; in the data active means inhibition above about 22%;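 further: 0% = plate median of test compound wells and 100% = cytotoxic reference compound wells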
Numbers without * were called inactive; · = no result shown. The list is not random: actives were taken first. Their share in the collection is about 2.2%.

SMILES | Ba/F3 V617F tox | BaF3 tox | KLF5 inh | aSyn 5UTR inh | APP transl inh | IEC-6 tox
CCOC(=O)c1sc2nc(CSc3ccccc3)nc(N3CCC(C(N)=O)CC3)c2c1C | 1.9 | 4.7 | -5.7 | 17.7 | -9.8 | 3.2
Cc1ccnc(NC(=O)C2COc3ccccc3O2)c1 (configuration not stated) | 6.5 | 84.7* | -113.3 | -97.1 | -129.6 | 7.9
O=C(c1ccc(-c2nc3ccccc3s2)s1)N1CCOCC1 | 2.2 | 6.6 | 56.7 | 100.4* | -65.1 | 9.1
O=C(COc1ccccc1-c1ccccc1)N/N=C/c1ccncc1 | -4.1 | -0.4 | 2.5 | 18.7 | -19.0 | 1.7
Cc1ccc(C(=O)Nc2ncc(Cc3ccc(SC(F)F)cc3)s2)cc1 | 3.3 | 1.9 | 32.7 | -162.7 | 92.6* | 2.2
CC(=O)Nc1ccc(NC(=O)CSCc2ccccc2Cl)cc1 | · | · | · | -46.3 | · | ·
CCCCn1c(NC(C)=O)c(C#N)c2nc3ccccc3nc21 | 0.4 | 4.7 | 8.7 | 4.1 | 51.7* | 2.5
CCOc1ncccc1C(=O)NNC(=O)c1ccccc1-n1cccc1 | · | · | -23.9 | 20.2 | · | -3.5
CCOc1ccc(NC(=S)Nc2ccc(OC(F)(F)F)cc2)cc1 | 62.9* | 50.7* | 7.2 | 5.3 | · | -0.7
O=C(Nc1cccc(Cl)c1N1CCCC1)c1ccc([N+](=O)[O-])o1 | -1.6 | -1.6 | -13.0 | · | -17.7 | -8.2
COc1cccc2sc(Nc3nc(-c4ccncc4)cs3)nc12 | 85.4* | 82.5* | 54.2 | 105.0* | 93.7* | 53.7*
Cc1c(C(=O)N(Cc2ccccc2)C(C)C)oc2ccc(S(=O)(=O)N3CCOCC3)cc12 | · | · | -54.2 | 14.2 | · | 3.2
Cc1ccc(N/C(N)=N/c2nc(CSc3nnc(C)s3)cc(=O)[nH]2)c(C)c1 | -0.7 | 3.6 | -29.0 | 83.5* | 93.4* | 9.4
CCOC(=O)c1ccc(NC(=O)CCS(=O)(=O)Cc2ccccc2)cc1 | · | · | -26.9 | -8.9 | · | -5.6
CC(NC(=S)NCCCN1CCOCC1)C12CC3CC(CC(C3)C1)C2 (configuration not stated) | 5.5 | 7.9 | -18.2 | · | -27.5 | 3.9
O=C(CN(C(=O)CCC(=O)Nc1ccccn1)c1ccc(F)cc1)NCCc1ccccc1 | · | · | -8.1 | -2.4 | · | -1.0
CCOC(=O)Cn1c2c(c(=N)c3c1CCC3)CCC2 | -0.3 | 11.1 | -4.7 | 7.4 | 6.3 | -2.0
COCCn1c(C)cc(C(=O)COC(=O)c2cccc(O)c2)c1C | -4.1 | -0.8 | 27.8 | 67.4* | · | 2.6
Cc1ccc(-c2cc(-c3ccccc3)c(C#N)c(N)n2)o1 | 2.0 | 1.2 | 7.5 | 13.5 | -0.5 | -2.2
Cc1ccc(-c2c[n+](CC(=O)OCc3ccccc3)c3n2CCC3)cc1 | 0.4 | 4.3 | -22.0 | 18.4 | -22.7 | -3.1
CC1Sc2ccc(S(=O)(=O)CCC(=O)N3CCN(c4cccc(Cl)c4)CC3)cc2NC1=O (configuration not stated) | · | · | -3.5 | -6.0 | · | -3.8
CC(C)(C)c1ccc(Oc2ccc(N)cn2)cc1 | 5.7 | 6.2 | 3.5 | 87.0* | · | 0.6
Cc1cccc(N(O)C(=O)Nc2cccc(Cl)c2)c1 | · | · | -66.4 | -109.4 | · | 2.7
S=c1[nH]nc(-c2ccc(Cl)cc2)n1/N=C/c1ccco1 | -0.5 | -0.4 | -22.5 | 9.4 | · | 1.1
CC(NC(=O)Cn1c(NCCO)nc2ccccc21)C1CC2CCC1C2 (configuration not stated) | 6.1 | 4.6 | -10.0 | -5.0 | -1.4 | 3.3
SMILES | Ba/F3 V617F tox | BaF3 tox | KLF5 inh | aSyn 5UTR inh | APP transl inh | IEC-6 tox
COC(=O)C1=C(C)NC(C)=C(C(=O)OC)C1c1ccccc1OCc1c(C)no[n+]1[O-] | 32.1* | 35.4* | -14.3 | · | -9.1 | 15.3
COc1ccc2ccccc2c1/C=N/NC(=S)Nc1cc(S(=O)(=O)N2CCOCC2)ccc1N1CCOCC1 | -0.6 | 3.3 | -22.0 | 13.0 | 3.2 | 3.4
COc1cccc2sc(Nc3nc(-c4cc5ccccc5oc4=O)cs3)nc12 | -2.7 | 1.8 | 4.4 | 12.2 | 91.3* | 5.5
Cn1c(=NC(=O)CCl)sc2ccccc21 | 12.7 | 1.9 | -5.3 | -16.2 | 24.9 | -0.4
O=C(Nc1ccc(Cl)cc1)/C(=C/c1ccc([N+](=O)[O-])cc1)c1nc2ccccc2s1 | -2.4 | -1.5 | 3.8 | · | 96.0* | 1.2
Cc1noc(C)c1COc1ccc(CC(=O)NCc2ccccc2)cc1 | 72.1* | 72.6* | 61.5 | 71.9* | 86.5* | 79.2*
O=C(NC(Cc1ccccc1)C(=O)O)/C(=C/c1ccc(Cl)cc1)NC(=O)c1ccccc1 (configuration not stated) | 1.4 | 37.4* | 11.0 | -18.0 | -0.6 | -5.2
COc1cc(C(C[N+](=O)[O-])c2c(N)n(C)c(=O)n(C)c2=O)ccc1O (configuration not stated) | -0.9 | 3.0 | -15.5 | -15.1 | -2.5 | -0.9
CCCn1c2c(c(=N)c3c1CCC3)CCC2 | 46.4* | 54.4* | -26.5 | -12.0 | · | -1.4
O=C1CN(C(=O)COc2cccc(F)c2)c2ccccc2N1 | -6.0 | -1.4 | -8.4 | 4.9 | -12.7 | -6.2
Fc1ccc(-c2ncc3ccccn23)cc1 | -2.8 | 3.4 | -48.1 | -100.7 | -2.2 | -1.5
Cc1ccc(CC(=O)NCc2ccc(F)cc2)cc1 | 35.0* | 57.7* | 20.3 | 3.4 | -9.1 | 50.3*
COC(=O)C1=C(C)NC(C)=C(C(=O)OC)C1c1cc2cc(C)ccc2[nH]c1=O | -0.7 | -2.4 | 5.1 | 15.0 | 8.0 | 1.2
COc1cccc(COC(=O)C2CCN(C(=O)c3ccc(F)cc3)CC2)c1OC | · | · | · | 8.8 | · | ·
CCCc1cc(=O)[nH]c2nnc(SCC(=O)Nc3cccc(NC(C)=O)c3)n12 | · | · | · | -2.2 | · | ·
COc1cc(C2Nc3cccc4cccc(c34)N2)cc(OC)c1OC(C)=O | -0.2 | 39.9* | -6.1 | 11.1 | 8.9 | -1.5
Cc1sc2ncnc(NCC3COc4ccccc4O3)c2c1C (configuration not stated) | 53.1* | 73.2* | -6.0 | 2.5 | 7.6 | 8.8
CC(=O)N1CCc2cc(S(=O)(=O)CCC(=O)N(C)Cc3ccco3)ccc21 | · | · | 5.0 | -13.2 | · | 5.2
COc1ccc2nc(C)cc(Nc3ccc(N4CCN(C)CC4)cc3)c2c1 | · | · | -23.5 | -87.2 | · | 17.4
COc1ccccc1-c1nnc2sc(-c3cc4ccccc4o3)nn12 | 88.2* | 79.7* | -1.1 | 76.3* | 5.5 | 58.1*
COCCn1c(C)cc(C2=NNC(=Nc3ccc(Cl)cc3Cl)SC2)c1C | 0.8 | 3.8 | 0.6 | -2.0 | 5.9 | 1.6
O=C(Nc1cccnc1Cl)c1ccc(S(=O)(=O)N2CCCCCC2)cc1 | -0.1 | 4.3 | -18.1 | 16.4 | 90.0* | -1.8
CCc1ccc(N/C(N)=N/c2nc(CSc3ccccn3)cc(=O)[nH]2)cc1 | 0.8 | 6.9 | 8.9 | 12.3 | -3.7 | 1.9
Cc1cc(C)nc(NC(=O)c2ccc(COc3ccccc3Cl)cc2)c1 | 61.9* | 70.9* | 28.4 | 2.8 | 3.4 | 19.1
CC1(C)CC(=O)C/C(=N/NC(=O)COc2ccc3ccccc3c2Br)C1 | · | · | 4.3 | -0.1 | · | -0.5

Screening data from PubChem BioAssay.
